Assay results as given in PubChem BioAssay AID1159580 (chemical genetic matrix, 2015).
Values joined by “and” are separate entries in the source; they are usually repeats but may differ in a detail not shown here. Equal entries are not always repeated. Screen size: about 5,500 compounds; about 2,000 (36%) were called active. Another 18% or so got no clear call; they are omitted. Rule as the data show it: active = normalized growth mostly below about 0.91 (no sharp cut-off); inconclusive = no clear call, values can overlap the other calls; inactive = mostly above about 0.92. The list shows a part of the results.

Assay: chemical genetic growth profiling, strain panel (AID 1159580);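 also: tested at 20 µM; growth read once vehicle control cultures reached saturation at 30 °C; 1 = growth at the plate median or of vehicle wells; lower values mean less growth of the strain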
Settings: growth OD

Measured: normalized growth

O=C(O)c1cc(=O)c2c(Cl)cc(Cl)cc2[nH]1
inactive: S. cerevisiae deletion strains, locus YJL187C, strain SWE1, active compounds read low 1.02 | S. cerevisiae deletion strains, locus YJR043C, strain POL32, active compounds read low 1 | S. cerevisiae deletion strains, locus YJR075W, strain HOC1, active compounds read low 0.985 | S. cerevisiae deletion strains, locus YKL009W, strain mrt4, active compounds read low 1 | S. cerevisiae deletion strains, locus YKL068W, active compounds read low 1 | S. cerevisiae deletion strains, locus YKL085W, strain MDH1 (second series), active compounds read low 1.01 | S. cerevisiae deletion strains, locus YKL085W, strain MDH1, active compounds read low 1.01 | S. cerevisiae deletion strains, locus YKL160W, strain elf1, active compounds read low 1.01 | S. cerevisiae deletion strains, locus YKL190W, strain CNB1, active compounds read low 1 | S. cerevisiae deletion strains, locus YKR001C, strain vps1, active compounds read low 1.05 | S. cerevisiae deletion strains, locus YKR026C, strain gcn3, active compounds read low 1.02 | S. cerevisiae deletion strains, locus YKR091W, strain srl3, active compounds read low 1.01 | S. cerevisiae deletion strains, locus YLL001W, strain dnm1, active compounds read low 1.03 | S. cerevisiae deletion strains, locus YLL026W, active compounds read low 1.01 | S. cerevisiae deletion strains, locus YLL041C, strain sdh2, active compounds read low 1.01 | S. cerevisiae deletion strains, locus YLR027C, strain aat2, active compounds read low 1.01 | S. cerevisiae deletion strains, locus YLR039C, strain RIC1, active compounds read low 1.04 | S. cerevisiae deletion strains, locus YLR058C, strain SHM2, active compounds read low 1.01 | S. cerevisiae deletion strains, locus YLR102C, strain apc9, active compounds read low 1.01 | S. cerevisiae deletion strains, locus YLR221C, strain rsa3, active compounds read low 1.02 | S. cerevisiae deletion strains, locus YLR258W, strain gsy2, active compounds read low 1.02 | S. cerevisiae deletion strains, locus YLR262C, strain YPT6 (second series), active compounds read low 1.01 | S. cerevisiae deletion strains, locus YLR262C, strain YPT6, active compounds read low 1.03 | S. cerevisiae deletion strains, locus YLR268W, strain sec22, active compounds read low 1.03 | S. cerevisiae deletion strains, locus YLR320W, strain mms22, active compounds read low 1.03 | S. cerevisiae deletion strains, locus YLR330W, strain CHS5, active compounds read low 1.01 | S. cerevisiae deletion strains, locus YLR342W, strain FKS1 (second series), active compounds read low 1.02 | S. cerevisiae deletion strains, locus YLR342W, strain FKS1, active compounds read low 1.02 | S. cerevisiae deletion strains, locus YLR357W, strain rsc2, active compounds read low 1 | S. cerevisiae deletion strains, locus YLR370C, strain arc18, active compounds read low 1.02 | S. cerevisiae deletion strains, locus YLR371W, strain rom2, active compounds read low 1 | S. cerevisiae deletion strains, locus YLR384C, strain iki3, active compounds read low 1.01 | S. cerevisiae deletion strains, locus YLR418C, strain cdc73, active compounds read low 1.05 | S. cerevisiae deletion strains, locus YML016C, strain PPZ1, active compounds read low 1.01 | S. cerevisiae deletion strains, locus YML032C, strain rad52, active compounds read low 1.01 | S. cerevisiae deletion strains, locus YML120C, strain ndi1, active compounds read low 1.02 | S. cerevisiae deletion strains, locus YML124C, strain tub3, active compounds read low 1.01 | S. cerevisiae deletion strains, locus YMR058W, strain fet3, active compounds read low 1.01 | S. cerevisiae deletion strains, locus YMR078C, strain ctf18, active compounds read low 1.03 | S. cerevisiae deletion strains, locus YMR125W, strain sto1, active compounds read low 1 | S. cerevisiae deletion strains, locus YMR129W, active compounds read low 1.01 | S. cerevisiae deletion strains, locus YMR205C, strain PFK2, active compounds read low 1.01 | S. cerevisiae deletion strains, locus YMR223W, strain ubp8, active compounds read low 1.03 | S. cerevisiae deletion strains, locus YMR231W, strain pep5, active compounds read low 1.01 | S. cerevisiae deletion strains, locus YMR263W, strain SAP30, active compounds read low 1 | S. cerevisiae deletion strains, locus YMR307W, strain GAS1, active compounds read low 1.04 | S. cerevisiae deletion strains, locus YNL067W, strain RPL9B, active compounds read low 0.997 | S. cerevisiae deletion strains, locus YNL071W, strain lat1, active compounds read low 1.02 | S. cerevisiae deletion strains, locus YNL153C, strain GIM3, active compounds read low 1 | S. cerevisiae deletion strains, locus YNL175C, strain NOP13, active compounds read low 0.996 | S. cerevisiae deletion strains, locus YNL197C, strain WHI3, active compounds read low 1.01 | S. cerevisiae deletion strains, locus YNL209W, strain ssb2, active compounds read low 1 | S. cerevisiae deletion strains, locus YNL224C, strain SQS1, active compounds read low 0.995 | S. cerevisiae deletion strains, locus YNL233W, strain BNI4, active compounds read low 1 | S. cerevisiae deletion strains, locus YNL248C, strain rpa49, active compounds read low 1.01 | S. cerevisiae deletion strains, locus YNL250W, strain rad50, active compounds read low 1.03 | S. cerevisiae deletion strains, locus YNL271C, strain bni1, active compounds read low 1.02 | S. cerevisiae deletion strains, locus YNL298W, strain CLA4, active compounds read low 1.01 | S. cerevisiae deletion strains, locus YNL307C, strain MCK1, active compounds read low 1.02 | S. cerevisiae deletion strains, locus YNL322C, strain KRE1 (second series), active compounds read low 1.02 | S. cerevisiae deletion strains, locus YNL322C, strain KRE1, active compounds read low 0.993 and 1 | S. cerevisiae deletion strains, locus YNR049C, strain mso1, active compounds read low 1.01 | S. cerevisiae deletion strains, locus YNR052C, strain pop2, active compounds read low 1.02 | S. cerevisiae deletion strains, locus YOL006C, strain TOP1, active compounds read low 0.999 | S. cerevisiae deletion strains, locus YOL012C, strain htz1 1.91 | S. cerevisiae deletion strains, locus YOL147C, strain pex11, active compounds read low 1.02 | S. cerevisiae deletion strains, locus YOR001W, strain rrp6, active compounds read low 1.01 | S. cerevisiae deletion strains, locus YOR061W, strain CKA2, active compounds read low 1.02 | S. cerevisiae deletion strains, locus YOR069W, strain VPS5, active compounds read low 1.01 | S. cerevisiae deletion strains, locus YOR070C, strain gyp1, active compounds read low 1.01 | S. cerevisiae deletion strains, locus YOR080W, strain dia2, active compounds read low 1.02 | S. cerevisiae deletion strains, locus YOR083W, strain WHI5 (second series), active compounds read low 0.994 | S. cerevisiae deletion strains, locus YOR083W, strain WHI5, active compounds read low 1.02 | S. cerevisiae deletion strains, locus YOR106W, strain vam3, active compounds read low 1.01 | S. cerevisiae deletion strains, locus YOR136W, strain idh2, active compounds read low 1.02 | S. cerevisiae deletion strains, locus YOR144C, strain elg1, active compounds read low 1.01 | S. cerevisiae deletion strains, locus YOR184W, strain ser1, active compounds read low 1.02 | S. cerevisiae deletion strains, locus YOR265W, strain rbl2, active compounds read low 1.01 | S. cerevisiae deletion strains, locus YOR270C, strain vph1, active compounds read low 1.03 | S. cerevisiae deletion strains, locus YOR290C, strain snf2, active compounds read low 0.991 | S. cerevisiae deletion strains, locus YOR316C, strain cot1, active compounds read low 1.01 | S. cerevisiae deletion strains, locus YPL051W, strain arl3, active compounds read low 1.01 | S. cerevisiae deletion strains, locus YPL055C, strain LGE1, active compounds read low 0.992 | S. cerevisiae deletion strains, locus YPL078C, strain atp4, active compounds read low 1.01 | S. cerevisiae deletion strains, locus YPL106C, strain sse1, active compounds read low 0.999 | S. cerevisiae deletion strains, locus YPL240C, strain hsp82, active compounds read low 1.02 | S. cerevisiae deletion strains, locus YPL241C, strain CIN2, active compounds read low 1 | S. cerevisiae deletion strains, locus YPR119W, strain clb2, active compounds read low 1.01 | S. cerevisiae deletion strains, locus YPR141C, strain kar3, active compounds read low 1.01 | S. cerevisiae deletion strains, locus YPR163C, strain tif3, active compounds read low 1.02 | S. cerevisiae deletion strains, locus YPR167C, strain met16, active compounds read low 1.02 | S. cerevisiae deletion strains, strain wtn01, active compounds read low 1.02 | S. cerevisiae strains, strain wild type, active compounds read low 1
